Values without a mark were called inactive.
system: Mel-DCC-11-R; assay: cell viability relative to DMSO control (fraction of DMSO control); higher = less cytotoxic, active = 0.8 or less; details: 1 µM; 120 h; vemurafenib co-treatment 8 µM
Procedure, shortened: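 A library of 315 approved anti-cancer drugs (TargetMol) was acoustically pre-spotted into 384-well plates and tested at 1 µM in duplicate for 120 h. Cells were added in 40 µl per well: NHEM-hTERT immortalized melanocytes at 2500/well, and patient-derived Mel-DCC-11 and its resistant subline Mel-DCC-11-R at 1500/well. The subline was tested both alone and with 8 µM of its selecting drug. Viability was read by ATPlite 1step luminescence, normalised to DMSO controls and averaged over duplicates.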

With `C[C@@H]1O[C@@H](OC[C@H]2O[C@@H](Oc3c(-c4ccc(O)c(O)c4)oc4cc(O)cc(O)c4c3=O)[C@H](O)[C@@H](O)[C@@H]2O)[C@H](O)[C@H](O)[C@H]1O` [Rutin] as the compound, how does the cell viability read?
The cell viability was 0.929.

With `Cc1coc2c1C(=O)C(=O)c1c-2ccc2c(C)cccc12` [Tanshinone I] as the compound, how does the cell viability read?
Its cell viability is 0.825.

With `O=C(/C=C/c1ccc(O)cc1)c1ccc(O)cc1O` [Isoliquiritigenin] as the compound, how does the cell viability read?
The cell viability was 1.02.

`C[C@@H]1C[C@H]2[C@@H]3CCC4=CC(=O)C=C[C@]4(C)[C@@]3(F)[C@@H](O)C[C@]2(C)[C@@]1(O)C(=O)COP(=O)([O-])[O-].[Na+].[Na+]` [Dexamethasone Sodium Phosphate] was tested. Which cell viability did it give?
The cell viability was 0.927.

For `O=c1[nH]c(=O)n([C@H]2C[C@H](O)[C@@H](CO)O2)cc1F` [Floxuridine], which cell viability is on record?
The cell viability was 1.07.

`Nc1nc2[nH]nnc2c(=O)[nH]1` [8-Azaguanine] was tested. Which cell viability did it give?
The cell viability was 1.05.

Which cell viability does the source give for `Oc1cc(O)cc(/C=C/c2ccc(O)c(O)c2)c1` [Piceatannol] here?
Its cell viability is 1.

How did the cell viability turn out when `Nc1ccn([C@@H]2O[C@H](CO)[C@@H](O)C2(F)F)c(=O)n1` [Gemcitabine] was run?
Its cell viability is 0.709 (active).

For `Cc1ccc(Nc2nccc(N(C)c3ccc4c(C)n(C)nc4c3)n2)cc1S(N)(=O)=O` [Pazopanib], which cell viability is on record?
Its cell viability is 1.13.

With `CO[C@H]1C[C@@H]2CC[C@@H](C)[C@@](O)(O2)C(=O)C(=O)N2CCCC[C@H]2C(=O)O[C@H]([C@H](C)C[C@@H]2CC[C@@H](O)[C@H](OC)C2)CC(=O)[C@H](C)/C=C(\C)[C@@H](O)[C@@H](OC)C(=O)[C@H](C)C[C@H](C)/C=C/C=C/C=C/1C` [Rapamycin] as the compound, how does the cell viability read?
Its cell viability is 0.783 (active).

Which cell viability does the source give for `Nc1nc(Cl)nc2c1ncn2[C@@H]1O[C@H](CO)[C@@H](O)[C@@H]1F` [Clofarabine] here?
The cell viability was 0.67 (active).

With `CN1CCN(c2ccc3nc(-c4c(N)c5c(F)cccc5[nH]c4=O)[nH]c3c2)CC1` [Dovitinib] as the compound, how does the cell viability read?
Its cell viability is 1.08.

`CC(C)C[C@@H](NC(=O)[C@H](O)[C@@H](N)Cc1ccccc1)C(=O)O.Cl` [Bestatin hydrochloride] was tested. Which cell viability did it give?
Its cell viability is 1.14.

For `CC1=C(CC(=O)O)c2cc(F)ccc2/C1=C\c1ccc(S(C)=O)cc1` (centres undefined) [Sulindac], which cell viability is on record?
The cell viability was 1.03.

— the supplement of paper PMC12808144
